PubChem BioAssay (EPA / NIEHS)
Active and inactive are the calls of the source. The calls were made as follows: active = hit-call score of the fitted dose curve at least 0.9, where 1 is the maximum; inactive = score below 0.9.

Read-out: CYP2C8 (gene 1558)
Experiment: LTEA_HepaRG_CYP2C8: Life Technologies and Expression Analysis (LTEA) Assay for CYP2C8 using HepaRG (AID 2283483)
Conditions: mRNA level, 48 h; actives raise or lower the signal
Method: LTEA_HepaRG is a cell based, multiplexed-readout assay that uses HepaRG, a human liver cell line, with measurements taken at 48 hours after chemical dosing on a 96-well plate.LTEA_HepaRG_CYP2C8 is one of 102 assay component(s) measured in the LTEA HepaRG cell culture assay. It is a marker of NR mediated metabolism.Data from the assay component LTEA_HepaRG_CYP2C8 was analyzed into 1 endpoint. This assay endpoint, LTEA_HepaRG_CYP2C8, was analyzed with bidirectional fitting relative to DMSO as the negative control and baseline of activity. Using a type of inducible reporter, measures of mRNA induction for gain or loss-of-signal activity can be used to understand regulation of transcription factor activity. To generalize the intended target to other relatable targets, this assay endpoint is annotated to the cyp intended target family, where the subfamily is xenobiotic metabolism.
A total of 1060 chemcials from the ToxCast library were tested in eight-point concentration-response experiments. Cell culture and cytotoxicity assays were conducted at Thermo Fisher Scientific's Custom Services facility (Madison, WI). A single lot of human HepaRG cells (Thermo Fisher Scientific, Frederick, MD) was used for the cell culture experiments. 96-well format collagen type I coated plates of human HepaRG cells were prepared using established methods. Briefly, cryopreserved HepaRG cells were thawed, plated at a density of approximately 100,000 cells/well in HepaRG Thaw, Plate, and General Purpose media (HPRG770, Thermo Fisher Scientific), and incubated for 48 hours. 0.5% DMSO was selected as vehicle control to balance the requisite need of DMSO in HepaRG cultures to maintain differentiation (for example, baseline metabolism, proportions of hepatocytes vs. cholangiocytes), while enabling further hepatic receptor pathway activation (for example, PXR and CAR) in response to chemical exposure. 48 hours after plating, the culture medium was replaced with HepaRG Serum-Free Incudtion Media. Cells were exposed to each test chemical in duplicate and maintained in CO2 incubators for another 48 hours. Chemical plates were thawed to room temperature and 200x concentrations of treatment groups were prepared. 8-point conentration-reponse curves were made with the highest exposure at 100 uM, followed by half-log dilutions, all in 0.5% DMSO. Each test plate contained variouse controls, induction positive controls (1mM phenobarbital), cytotoxicity positive controls ([…] aflatoxin B1), vehicle controls (0.5% DMSO), and total lysis controls (0.5% DMSO). Cell morphology images were taken using an Essen IncuCyte FLR automated microscope, with six 96-well plates imaged in about 24 minutes. Images were captured and exported and JPEG files. Spent culture media was transfered to black-well plates for the LDH assay, and remaining media was sorted at -80 C for later use. Cells were treated with RLT buffer and frozen until shipped for gene expression analysis. Total RNA was isolated from the cell suspension in 75 uL of Buffer RLT (Qiagen, Germantown, MD 20874) by Quintiles/Expression Analysis (Durham, NC) using a custom isolation procedure. Total RNA from each plate well was transferred to a preamplification plate. Fluidigm's 96.96 Dynamic ArrayTM (Fluidigm, Amsterdam, the Netherlands) technology was used for gene expression analyses by quantitative reverse transcription polymerase chain reaction (qRT-PCR, performed by Quintiles/Expression Analysis, Durham, NC)89. Standard TaqManTM Assays (Applied Biosystems/ThermoFisher Scientific, Foster City, CA) were used to assess the expression of 93 genes selected based on their selectivity and sensitivity to important hepatic receptors known to be modulated by environmental chemicals; importance in human hepatocyte functionality; and hepatotoxicity. […]

Compound | outcome | AC50
Cc1nc(-c2ccc3c(c2)CCN(CCC2CCC(NC(=O)/C=C/c4ccc(F)cc4)CC2)CC3)no1 (stereo not given) | inactive | 
Oc1ccc2ccccc2c1N=Nc1ccccc1 |  | 9.55 µM (active)
COc1cc(C=O)ccc1O | inactive | 
Cc1ccc2ncccc2c1 | inactive | 
Nc1ccccc1N |  | 78.3 µM (active)
NS(=O)(=O)c1cc2c(cc1Cl)NCNS2(=O)=O | inactive | 
CCOC(=O)C(C)(C)Oc1ccc(Cl)cc1 | inactive | 
CN1CCCC1=O | inactive | 
CC(=O)OCCOCCOCCOC(C)=O | inactive | 
COc1cc(-c2nc(NC(=O)c3cc4cc(C)cc(C)c4n3CC(=O)O)sc2CCC2CCCCC2)c(OC)cc1Cl |  | 6.7 µM (active)
Cc1c(C(=O)O)c(O)cc2c1C(=O)c1c(O)c([C@@H]3O[C@H](CO)[C@@H](O)[C@H](O)[C@H]3O)c(O)c(O)c1C2=O | inactive | 
Nc1ccc(S(=O)(=O)c2ccc(N)cc2)cc1 | inactive | 
CN[C@H]1CC[C@@H](c2ccc(Cl)c(Cl)c2)c2ccc(S(N)(=O)=O)cc21 | inactive | 
CC1=C(/C=C/C(C)=C/C=C/C(C)=C/CO)C(C)(C)CCC1 |  | 52.2 µM (active)
Cc1ccc(N(C)C)cc1 | inactive | 
CCCCN(CCCC)CCCC | inactive | 
COc1ccc2c(c1)c(CC(=O)O)c(C)n2C(=O)c1ccc(Cl)cc1 | inactive | 
Cc1ccc(C(C)C)c(O)c1 | inactive | 
CC(C)c1ccc(C(=O)N=C(N)N)cc1S(C)(=O)=O |  | 0.578 µM (active)
O=C(O)CCCCC(=O)O | inactive | 

Compound | outcome | AC50
NC(=O)Cn1c(=O)cc(CCN2CCN(c3nccc4sccc34)CC2)c2ccc(F)cc21 | inactive | 
COc1cc(S(=O)(=O)O)c(C)cc1N=Nc1c(O)ccc2cc(S(=O)(=O)O)ccc12 | inactive | 
CCc1c(C(=O)NN2CCCCC2)nn(-c2ccc(Cl)cc2Cl)c1-c1ccc(Br)cc1 |  | 23.6 µM (active)
C1CCC(SSC2CCCCC2)CC1 | inactive | 
CC(=O)Oc1ccccc1C(=O)O | inactive | 
Nc1nc(N)c2nc(CNc3ccc(C(=O)N[C@@H](CCC(=O)O)C(=O)O)cc3)cnc2n1 | inactive | 
O=C(OCCCCCOC(=O)c1ccccc1)c1ccccc1 |  | 0.726 µM (active)
CCCCCCCCCCCC(=O)OC | inactive | 
Cc1cc(NC(=O)C(=O)O)cc(C)c1Oc1ccc(O)c2c1CCC2 | inactive | 
Cc1cccc(C)c1O | inactive | 
O=C(O)Cc1ccccc1Nc1c(Cl)cccc1Cl | inactive | 
Clc1cc(Cl)c(Cl)cc1Cl | inactive | 
c1cc(-c2ccncc2)ccn1 | inactive | 
CCCc1cc(=O)[nH]c(=S)[nH]1 | inactive | 
Cc1nc(C)nc(N2C[C@@H](C)N(c3ccnc([C@@H](C)O)n3)[C@@H](C)C2)n1 | inactive | 
CC(=O)OC/C=C(\C)CCC=C(C)C | inactive | 
COCCOCCOC |  | 0.712 µM (active)
CCCCCCCCCCO | inactive | 
CNC(=O)[C@H]1O[C@@H](n2cnc3c(NCc4cc(Cl)ccc4OCc4cc(C)no4)ncnc32)[C@H](O)[C@@H]1N | inactive | 
CCCCCCCCCCCCCCCC | inactive | 
